Potency data for 55 compounds are collected here from PubChem BioAssay AID652104 (National Center for Advancing Translational Sciences (NCATS), 2013).

The structures appear in SMILES notation. Screen size: about 410,000 compounds; about 7,200 (1.8%) were called active. A call without a number means that no potency is given here. Roughly 7% stayed inconclusive and do not appear here. The sample holds actives, similar compounds and a random draw of the others, so the mix is not that of the screen. The call rests on the fitted dose curve; in most records, active means well fitted activation curve with a large enough effect; inconclusive means small, poorly fitted or top-dose-only effect, or another doubt; inactive means no such curve, though single readings can be large or run the other way.
Potency means the concentration at half of the fitted maximal effect.

This assay can be described thus: qHTS of TDP-43 Inhibitors. Further: nearly all actives have a fitted effect of over 50% in size. The note with it: TDP-43 expressing yeast growth rescue, BacTiter-Glo, 24 h; series mostly up to 46.1 µM. From the text:
The goal of this project is to identify new chemical probes capable of reversing the toxicity associated with TDP-43 which is associated with frontotemporal lobar degeneration and amyotrophic lateral sclerosis. These compounds will provide a complementary approach to deciphering the tangled mechanisms of toxicity and protection that we have uncovered through genome-wide genetic screens and are beginning to uncover in a large-scale proteomics analysis with mass spectroscopy.
To this end, a miniaturized assay was developed to be screened against the Molecular Libraries Small Molecule Repository (MLSMR) to discover TDP-43 inhibitors. Please note that in the set-up this yeast-based assay compounds that inhibit as TDP-43, have a read-out as activators.
NIH Chemical Genomics Center [NCGC]
NIH Molecular Libraries Probe Centers Network [MLPCN]
Assay Submitter (PI): Susan Lindquist, Whitehead Institute/MIT
Dispense 2.5 microL yeast galactose medium per 1536-well plate, pin compound, dispense 2.5 microL TDP-43 expressing yeast in galactose medium at OD600=0.02 (pregrown in raffinose medium to mid-log phase) per well, incubate for 24 hr at 30 deg C, and cell growth will be measured using 5 microL of Bactiter/Glo reagent to entire plate and read using Luminescence Protocol in ViewLux.
In general terms: qHTS replaces the single test concentration by a dilution series.
Take `COC(=O)C1=C(c2ccc(F)cc2OCc2ccccc2)C[C@@H]2CC[C@H]1N2C(=O)NCc1ccc(OC)c(OC)c1`: the Potency entry is “inactive”.

Consider `Cc1cc(=O)oc2c(C)c(OCC(=O)N3CCN(Cc4ccc5c(c4)OCO5)CC3)ccc12`, for which the Potency entry is “inactive”.

`Nc1ccc(Cc2ccc(N)c(Cl)c2)cc1Cl`: the Potency was 12.6 µM (active).

In the case of `Cc1cc(C=C2C(=O)NC(=O)NC2=O)c(C)n1-c1ccncc1`, the Potency entry is “inactive”.

Turning to `c1cc2c(cc1CCNC1CCCCCC1)OCO2`, the Potency entry is “inactive”.

`Cc1ccc([C@H]2C[C@H](O)[C@@H](n3cc(COC(=O)c4ccccc4)nn3)CN2C(=O)C2CCCCC2)cc1`: the Potency entry was “inactive”.

For the compound `Cc1ccc(NC(=O)N(Cc2ccc3c(c2)OCO3)C2CCN(Cc3ccccc3)CC2)cc1F`, the Potency result was “inactive”.

For the compound `COC(=O)C1=C(c2ccc(F)cc2OCc2ccccc2)C[C@@H]2CC[C@H]1N2C(=O)NCc1ccc2[nH]ccc2c1`, the Potency result was “inactive”.

Turning to `Cc1cccc(Cn2cccc(C(=O)Nc3ccc4c(c3)OCCO4)c2=O)c1`, the Potency result was “inactive”.

Consider `COc1ccc(CNCCc2ccc3c(c2)OCO3)c(OC)c1OC`, for which the Potency result was “inactive”.

For `O=c1[nH]c2ccccc2n1C1CCN(C(c2ccnc3ccccc23)c2nnnn2Cc2ccccc2)CC1` (stereo not given), the Potency entry was “inactive”.

Consider `Cc1cc(N2C(=O)C3CCCN3C2c2ccc(Cl)c(Cl)c2)no1` (stereo not given), for which the Potency result was “inactive”.

With `Oc1cc2c(cc1CN1CCN(c3ccccc3)CC1)OCO2`, the Potency entry was “inactive”.

`CN(C(=O)c1cccc(NC(=O)Cc2cccc([N+](=O)[O-])c2)c1)C1CCCCC1`: the Potency result was “inactive”.

In the case of `COc1ccc(-n2nnnc2C(c2cccc3ccccc23)N2CCC(n3c(=O)[nH]c4ccccc43)CC2)cc1` (stereo not given), the Potency entry was “inactive”.

`c1cc2c(c(NC3=NCCCS3)c1)CCCC2`: the Potency entry is “inactive”.

`Cc1nc2ccccc2c(=O)n1-c1ccc(Cl)cc1Cl`: the Potency is 15.8 µM (active).

On to `CC(C)Oc1ccc(NC(=O)c2cc3ccccc3o2)cc1`, for which the Potency result was “inactive”.

`c1ccc(CC2CCCCN2)cc1` (stereo not given): the Potency entry was “inactive”.

As to `ClC(Cl)(Cl)c1ccccc1`, the Potency entry was “inactive”.

For `Cc1ccc([C@H]2C[C@H](O)[C@@H](n3cc(COC(=O)c4ccccc4)nn3)CN2CC2CCCCC2)cc1`, the Potency result was “inactive”.

For the compound `c1ccc(-c2nnc(SCc3nc4ccccc4[nH]3)o2)cc1`, the Potency was 12.6 µM (active).

As for `C[C@]12CCC3C(CC[C@H]4[C@H](O)[C@H](O)CC[C@]34C)C1CCC2=O` (stereo not given in full), the Potency result is “inactive”.

On to `Cc1ccc(-c2nc3ccccc3c(=O)n2-c2ccc(Br)cn2)cc1`, for which the Potency result is “inactive”.

`CCOC(=O)[C@]12Cc3cc(OC)ccc3[C@H]1N(C(C)C)C(=O)c1ccccc12`: the Potency result was “inactive”.

With `O=C(C1CCN(S(=O)(=O)c2ccc(Br)s2)CC1)N1CCN(c2ccccc2)CC1`, the Potency entry is “inactive”.

Turning to `CNCC[C@H](Oc1ccc(C(F)(F)F)cc1)c1ccccc1`, the Potency entry is “inactive”.

`COC(=O)C1=C(c2ccc(F)cc2F)C[C@@H]2CC[C@H]1N2C(=O)NC1CC1`: the Potency entry is “inactive”.

Turning to `CCOC(=O)c1c(-c2ccccc2)oc2ccc(OC(=O)N(C)C)cc12`, the Potency result was “inactive”.

On to `COc1cccc(C(c2nnnn2-c2ccc3c(c2)OCCO3)N2CCC3(CC2)C(=O)NCN3c2ccccc2)c1OC` (stereo not given), for which the Potency entry is “inactive”.

For `Cn1c(C(=O)N2CCC(C(=O)N3CCC4(CC3)OCCO4)CC2)cc2sccc21`, the Potency result is “inactive”.

`Cc1ccnc(-n2c(C)cc(/C=C3\C(=O)NC(=S)N(C)C3=O)c2C)c1`: the Potency was 35.5 µM (active).

Regarding `O=C(Nc1ccc(Cl)cc1C(=O)c1ccccc1)c1cc(Cl)cc(Cl)c1`, the Potency entry was “inactive”.

Regarding `COC(=O)C1=C(c2ccccc2OCc2ccccc2)C[C@@H]2CC[C@H]1N2C(=O)NCc1ccc(OC)cc1`, the Potency is 35.5 µM (active).

As to `CC12CCC3C(CCC4CC(=O)CCC43C)C1CC(=NO)C2=O` (stereo not given), the Potency was 15.8 µM (active).

For `O=C(NC1CCCCC1)N1Cc2cc(N3CCCCC3)ccc2-n2nncc2C1`, the Potency entry was “inactive”.

For `Cc1nn(-c2ccccc2)c(C)c1NC(=O)COC(=O)Cc1ccccc1`, the Potency entry was “inactive”.

As to `Cc1ccc(-n2c(C)cc(/C=C3\C(=O)NC(=O)N(C)C3=O)c2C)cc1C`, the Potency result is “inactive”.

Consider `O=C1/C(=C\c2ccc3c(c2)OCO3)N2CCC1CC2`, for which the Potency entry was “inactive”.

Regarding `O=C(Cc1ccc(Cl)cc1)NCCN1CCN(C(=O)Cc2ccc(Cl)cc2)CC1`, the Potency result is “inactive”.

For `N#Cc1ccc(Cn2cc(C(=O)c3ccco3)c3ccccc32)cc1`, the Potency was 17.8 µM (active).

Take `c1cc2c(cc1[C@H]1OC[C@H]3[C@@H]1CO[C@@H]3c1ccc3c(c1)OCO3)OCO2`: the Potency is 11.2 µM (active).

On to `CCOc1ccc(S(=O)(=O)NCc2ccc3c(c2)OCO3)cc1C`, for which the Potency is 12.6 µM (active).

As for `CC1CNCCN1c1ccc(Cl)cc1` (stereo not given), the Potency entry is “inactive”.

As to `NC(=O)Cn1cc(C(=O)c2ccccc2F)c2ccccc21`, the Potency entry is “inactive”.

As for `O=C(CCC(=O)N1C[C@H]2C[C@@H](C1)c1cccc(=O)n1C2)NCc1ccccc1C(F)(F)F`, the Potency result is “inactive”.

`CCOC(=O)C1CN(C)CCC1=O` (stereo not given): the Potency result is “inactive”.

With `C[N+]1(C)CCOC(O)(c2ccc(-c3ccc(C4(O)C[N+](C)(C)CCO4)cc3)cc2)C1` (stereo not given), the Potency was 5.01 µM (active).

Turning to `O=c1c2ccccc2nc(CBr)n1-c1ccc(Cl)cc1`, the Potency entry was “inactive”.

As to `C[C@@H]1C[C@@H]2O[C@H]2/C=C\C=C\C(=O)Cc2c(Cl)c(O)cc(O)c2C(=O)O1`, the Potency was 11.2 µM (active).

`CC(C)N(CC#CCC1(O)c2ccccc2-c2ccccc21)C(C)C`: the Potency result was “inactive”.

For `O=c1[nH]c2ccccc2n1C1CCN(C(c2ccccc2)c2nnnn2Cc2ccccc2)CC1` (stereo not given), the Potency entry is “inactive”.

As for `COc1ccc(-c2nn(CCC#N)cc2C(=O)Nc2ccc(C(C)=O)cc2)cc1`, the Potency entry is “inactive”.

For `CCOC(=O)c1cccc(C2=C(CNC(=O)c3ccncc3)[C@H]3CC[C@@H](C2)N3Cc2ccccc2)c1`, the Potency entry is “inactive”.

For the compound `O=c1c2ccccc2nc(-c2ccc(Cl)cc2Cl)n1-c1ccncc1`, the Potency entry is “inactive”.
